# Measurements taken from PubChem BioAssay (EPA / NIEHS).
# Results filed as inconclusive are left out. Some structures have more than one record in an assay (separate samples or runs), and their calls can disagree. The source made the active and inactive calls. The calls were made as follows, unless noted: active = hit-call score of the fitted dose curve at least 0.9, where 1 is the maximum; inconclusive = response in the unintended direction; inactive = score below 0.9.
# Experiments:
# [1] = read-out: Transforming Growth Factor (TGFA), TGFA (gene 7039); experiment: LTEA_HepaRG_TGFA: Life Technologies and Expression Analysis (LTEA) Assay for Transforming Growth Factor (TGFA) using HepaRG (AID 2283532; active = hit-call score of the fitted dose curve at least 0.9, where 1 is the maximum; inactive = score below 0.9); details: mRNA level, 48 h; actives raise or lower the signal
# Summary of the method: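 Differentiated human HepaRG cells, plated 48 h then switched to serum-free induction medium, were exposed in duplicate for 48 h to 8-point half-log series from 100 uM in 0.5% DMSO. TGFA mRNA measured by qRT-PCR, normalized to ACTB/GAPDH/POLR2A, bidirectional fit versus DMSO.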
# [2] = read-out: Transforming Growth Factor (TGFB1), TGFB1 (gene 7040); experiment: LTEA_HepaRG_TGFB1: Life Technologies and Expression Analysis (LTEA) Assay for Transforming Growth Factor (TGFB1) Transporter using HepaRG (AID 2283533; active = hit-call score of the fitted dose curve at least 0.9, where 1 is the maximum; inactive = score below 0.9); details: mRNA level, 48 h; actives raise or lower the signal
# Summary of the method: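 TGFB1 transcript measured by qRT-PCR with normalisation to three housekeeping genes (ACTB, GAPDH, POLR2A); human HepaRG line treated in duplicate for 48 hr with an 8-point series topping at 100 uM, 0.5% DMSO vehicle, bidirectionally fitted.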
# TIMP1, TIMP1 (gene 7076) = experiment: LTEA_HepaRG_TIMP1: Life Technologies and Expression Analysis (LTEA) Assay for TIMP1 using HepaRG (AID 2283534; active = hit-call score of the fitted dose curve at least 0.9, where 1 is the maximum; inactive = score below 0.9); details: mRNA level, 48 h; actives raise or lower the signal
# Summary of the method: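 Bidirectional change in TIMP1 transcript versus 0.5% DMSO, measured by TaqMan qRT-PCR with three housekeeping genes for normalization. HepaRG human liver cells dosed 48 h in duplicate, top concentration 100 uM with half-log dilutions.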
# [3] = read-out: Tumor necrosis factor receptor 1 (TNFRSF1A), TNFRSF1A (gene 7132); experiment: LTEA_HepaRG_TNFRSF1A: Life Technologies and Expression Analysis (LTEA) Assay for Tumor necrosis factor receptor 1 (TNFRSF1A) using HepaRG (AID 2283535; active = hit-call score of the fitted dose curve at least 0.9, where 1 is the maximum; inactive = score below 0.9); details: mRNA level, 48 h; actives raise or lower the signal
# Summary of the method: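 mRNA measured by qRT-PCR (TaqMan, Fluidigm arrays) against ACTB/GAPDH/POLR2A housekeepers after 48 h chemical exposure of HepaRG cells. Top concentration 100 uM, half-log 8-point series, duplicates; vehicle 0.5% DMSO, both fit directions.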
# [4] = read-out: Thyroid Hormone Responsive (THRSP), THRSP (gene 7069); experiment: LTEA_HepaRG_THRSP: Life Technologies and Expression Analysis (LTEA) Assay for Thyroid Hormone Responsive (THRSP) using HepaRG (AID 2283536; active = hit-call score of the fitted dose curve at least 0.9, where 1 is the maximum; inactive = score below 0.9); details: mRNA level, 48 h; actives raise or lower the signal
# Summary of the method: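 Differentiated human HepaRG cells were exposed in duplicate for 48 h in serum-free induction medium to eight concentrations (top 100 uM, half-log steps, 0.5% DMSO). Expression was quantified by TaqMan qRT-PCR, normalized to ACTB, GAPDH and POLR2A, with bidirectional fitting against DMSO.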
# [5] = read-out: Cellular tumor antigen p53 (Homo sapiens) (UniProt P04637); experiment: LTEA_HepaRG_TP53: Life Technologies and Expression Analysis (LTEA) Assay for Tumor Protein P53 (TP53) using HepaRG (AID 2283537; active = hit-call score of the fitted dose curve at least 0.9, where 1 is the maximum; inactive = score below 0.9); details: mRNA level, 48 h; actives raise or lower the signal
# Summary of the method: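 TP53 transcript measured by qRT-PCR, normalized to three housekeeping genes, after 48 h treatment of human HepaRG cultures with chemicals from 100 uM downward in half-log steps (0.5% DMSO vehicle, serum-free induction medium). Up- or down-regulation fitted against DMSO.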
# [6] = read-out: UDP glucuronosyltransferase (UGT1A1), UGT1A1 (gene 54658); experiment: LTEA_HepaRG_UGT1A1: Life Technologies and Expression Analysis (LTEA) Assay for UDP glucuronosyltransferase (UGT1A1) using HepaRG (AID 2283538; active = hit-call score of the fitted dose curve at least 0.9, where 1 is the maximum; inactive = score below 0.9); details: mRNA level, 48 h; actives raise or lower the signal
# Summary of the method: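 Human liver HepaRG cultures receive test chemical for 48 h, up to 100 uM in 0.5% DMSO, with phenobarbital induction controls. UGT1A1 mRNA is measured by qRT-PCR and normalized to ACTB, GAPDH and POLR2A.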
# [7] = read-out: UDP glucuronosyltransferase (UGT1A6), UGT1A6 (gene 54578); experiment: LTEA_HepaRG_UGT1A6: Life Technologies and Expression Analysis (LTEA) Assay for UDP glucuronosyltransferase (UGT1A6) using HepaRG (AID 2283539; active = hit-call score of the fitted dose curve at least 0.9, where 1 is the maximum; inactive = score below 0.9); details: mRNA level, 48 h; actives raise or lower the signal
# Summary of the method: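 Expression was quantified by TaqMan qRT-PCR on Fluidigm arrays with ACTB/GAPDH/POLR2A normalization and bidirectional fitting against 0.5% DMSO. HepaRG cells (~100,000/well) were treated in duplicate for 48 h at eight half-log concentrations up to 100 uM in serum-free induction medium.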
# [8] = read-out: X-box binding protein 1 (XBP1), XBP1 (gene 7494); experiment: LTEA_HepaRG_XBP1: Life Technologies and Expression Analysis (LTEA) Assay for X-box binding protein 1 (XBP1) using HepaRG (AID 2283540; active = hit-call score of the fitted dose curve at least 0.9, where 1 is the maximum; inactive = score below 0.9); details: mRNA level, 48 h; actives raise or lower the signal
# Summary of the method: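 XBP1 transcript by qRT-PCR (housekeeping-normalized: ACTB, GAPDH, POLR2A) after 48 h chemical treatment of HepaRG cells, 8-point half-log series topping at 100 uM, vehicle 0.5% DMSO. Gain and loss of signal fitted relative to DMSO.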
# [9] = LTEA_HepaRG_LDH_cytotoxicity: Cytotoxicity Assessment in the Life Technologies and Expression Analysis (LTEA) Assay (AID 2283563);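 also: LDH activity released into spent culture medium as a marker of cell death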
# Summary of the method: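 LDH release into culture medium read after 48 h chemical treatment of HepaRG cells. Duplicate wells, eight-point half-log series topping at 100 uM, 0.5% DMSO vehicle and baseline.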
# [10] = ATG_XTT_Cytotoxicity: Cytotoxicity Assessment in the Attagene TRANS-FACTORIAL HepG2 Assay (AID 2283584)
# Summary of the method: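 Viability endpoint from XTT after 24 h chemical exposure of reporter-transfected human HepG2 liver cells; signal loss fitted relative to DMSO negative control.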
# [11] = TOX21_p53_BLA_p2_viability: Viability Assessment in the Tox21 HCT-116 p53 Agonism Beta-lactamase Assay, Phase 2 (AID 2283591);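 also: compound exposure lasted 16 h at 37 °C; actives lower the ATP signal meaning cytotoxicity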
# Summary of the method: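 HCT-116 p53-bla cells (4000/well) rested 5 h at 37C, then received compounds in DMSO (217-fold dilution) for 16 h at 37C, 5% CO2. After the CCF4 read, CellTiter-Glo was added; ATP luminescence was read after 30 min at room temperature.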
# [12] = biological target: Cellular tumor antigen p53 (Homo sapiens) (UniProt P04637); experiment: TOX21_p53_BLA_p2_ratio: Tox21 HCT-116 p53 Agonism Beta-lactamase Assay, Ratio, Phase 2 (AID 2283592)
# Sequence of Cellular tumor antigen p53 (Homo sapiens) (P04637 whole entry, looked up): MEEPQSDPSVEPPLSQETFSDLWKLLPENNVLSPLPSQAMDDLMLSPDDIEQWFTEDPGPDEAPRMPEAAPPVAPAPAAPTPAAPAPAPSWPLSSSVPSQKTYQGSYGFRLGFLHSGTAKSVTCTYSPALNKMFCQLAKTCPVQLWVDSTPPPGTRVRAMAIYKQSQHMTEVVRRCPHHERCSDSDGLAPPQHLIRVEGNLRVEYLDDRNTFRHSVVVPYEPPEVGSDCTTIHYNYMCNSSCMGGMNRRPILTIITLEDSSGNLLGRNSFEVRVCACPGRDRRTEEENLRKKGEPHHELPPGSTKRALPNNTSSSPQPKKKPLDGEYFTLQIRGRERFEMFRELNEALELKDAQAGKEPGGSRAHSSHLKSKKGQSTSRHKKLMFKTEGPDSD
# Summary of the method: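 Gain-of-signal p53 agonism was scored from the beta-lactamase FRET ratio (460/530 nm, 405 nm excitation) in HCT116 cells treated 16 h at 37C, 5% CO2, with DMSO serving as negative control and baseline.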
# [13] = biological target: Cellular tumor antigen p53 (Homo sapiens) (UniProt P04637); experiment: TOX21_p53_BLA_p3_ratio: Tox21 HCT-116 p53 Agonism Beta-lactamase Assay, Ratio, Phase 3 (AID 2283596)
# Summary of the method: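 HCT116 p53-bla cells (4000/well) given compound in DMSO (217-fold dilution) after 5 h, incubated 16 h at 37C. CCF4-AM substrate 2 h at room temperature; 460/530 nm emission ratio, gain fitted against DMSO.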
# [14] = TOX21_p53_BLA_p4_viability: Viability Assessment in the Tox21 HCT-116 p53 Agonism Beta-lactamase Assay, Phase 4 (AID 2283597);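 also: hits lower the luminescence signal meaning cytotoxicity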
# Summary of the method: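 Following a 16 h exposure at 37C, the treated HCT116 wells were first read for the FRET ratio. They were then lysed with CellTiter-Glo, and ATP luminescence was recorded after 30 min at room temperature.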
# [15] = biological target: Cellular tumor antigen p53 (Homo sapiens) (UniProt P04637); experiment: TOX21_p53_BLA_p5_ratio: Tox21 HCT-116 p53 Agonism Beta-lactamase Assay, Ratio, Phase 5 (AID 2283599)
# Summary of the method: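 HCT-116 cells carrying a p53-inducible beta-lactamase reporter were seeded at 4000 cells/well and dosed after 5 h with compound in DMSO (217-fold dilution). After 16 h at 37C, CCF4-AM substrate was added for 2 h, and the 460/530 nm emission ratio was scored as gain-of-signal versus DMSO.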
# [16] = TOX21_p53_BLA_p5_viability: Viability Assessment in the Tox21 HCT-116 p53 Agonism Beta-lactamase Assay, Phase 5 (AID 2283600)
# Summary of the method: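 After the 460/530 nm beta-lactamase measurement, the wells received an ATP-detection luciferase reagent; signal was read 30 min later at RT. Compound treatment lasted 16 h on cells pre-incubated 5 h post-seeding.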
# [17] = Tanguay_ZF_120hpf_MORT_legacy: (Legacy) Oregon State University Tanguay Lab 120 Hour Post-fertilization zebrafish Assay for Mortality (AID 2283633);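 as to AC50: fitted as increase in binary mortality versus DMSO negative control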
# Summary of the method: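 Static waterborne exposure from 6 to 120 hpf at 28C of single dechorionated wild-type (5D) embryos per well, 0.64% DMSO final. Death recorded present/absent by brightfield at 24 and 120 hpf.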
smiles,measurement,setting,value
CC(=O)N1CCN(c2ccc(OC[C@H]3CO[C@](Cn4ccnc4)(c4ccc(Cl)cc4Cl)O3)cc2)CC1,AC50,[1],12.1 µM (active)
same,AC50,[2],90.9 µM (active)
same,AC50,"TIMP1, TIMP1 (gene 7076)",83.1 µM (active)
same,AC50,[3],75.9 µM (active)
same,AC50,[4],12.7 µM (active)
same,AC50,[5],90.3 µM (active)
same,AC50,[6],11.6 µM (active)
same,AC50,[7],30.8 µM (active)
same,outcome,[8],inactive
same,AC50,[9],86.9 µM (active)
same,outcome,[10],inactive
same,AC50,[11],56.7 µM (active)
same,outcome,[11],inactive
same,outcome,[12],inactive
same,AC50,[13],58.3 µM (active)
same,outcome,[13],inactive
same,AC50,[14],58.7 µM (active)
same,outcome,[14],inactive
same,AC50,[15],46.1 µM (active)
same,outcome,[15],inactive
same,AC50,[16],64.4 µM (active)
same,outcome,[16],inactive
same,outcome,[17],inactive
CC(C)(C)c1csc(-c2cc3cc(OCc4ccccc4CC(=O)O)ccc3o2)n1,AC50,[1],85.4 µM (active)
same,AC50,[2],81.9 µM (active)
same,AC50,"TIMP1, TIMP1 (gene 7076)",78.4 µM (active)
same,AC50,[3],83.2 µM (active)
same,outcome,[4],inactive
same,AC50,[5],82.4 µM (active)
same,AC50,[6],85.5 µM (active)
same,AC50,[7],77.2 µM (active)
same,outcome,[8],inactive
same,AC50,[9],76.6 µM (active)
same,outcome,[10],inactive
same,AC50,[11],25.5 µM (active)
same,AC50,[12],36.2 µM (active)
same,AC50,[13],27.9 µM (active)
same,AC50,[14],46.1 µM (active)
same,AC50,[15],47 µM (active)
same,outcome,[16],inactive
same,AC50,[17],25.9 µM (active)
